The full list was thinned out, with hits kept by preference.
VCAM1 pot: enhances TNF alpha induced VCAM1 expression in HUVEC; HUVEC TNFa-stimulated VCAM-1 immunofluorescence, high-content imaging; scaled per plate to unstimulated/TNFa-only wells; actives 0.19% (n = 93,000); activation, % at 2 µM;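 active = activation above the screen mean plus 3 SD, with well images confirming the hit on visual review, cut at about 28% in these data, passing the limit was not always enough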;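 note: signal is the number of cytoplasmic VCAM-1 stained grains per positive cell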
VCAM1 pot confirm: enhancers of VCAM1 induction in HUVEC – imaging, triplicate retest, confirmation; 230 tested, under 10 active; shares compounds with VCAM1 pot; activation, % at 2 µM; AID 1034; HUVEC TNFa-stimulated VCAM-1 immunofluorescence imaging;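 active = activation above 30% in triplicate retests at 2 µM, then confirmed by visual review of the well images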
Of the large screens only hits and unclear results are named; the others gave an inactive call (follow-up assays come after a bar, where shown).

COc1ccc(N/C(=N\c2nc(C)cc(C)n2)NC(=O)C(C)C)cc1OC	none
CSc1cccc(NC(=O)c2c(Cl)cnn2C)c1	none
COc1ccccc1-n1cnc2cc(NS(=O)(=O)c3ccc(Br)cc3)ccc21	none
COC(=O)CSC(C(=O)Nc1ccc(C)c(C)c1)c1ccccc1 (configuration not stated)	none
Cc1nnsc1C(=O)Nc1cccc(Cl)c1Cl	none
COc1ccc(C(=O)Nn2c(C)nnc2-n2nc(C)cc2C)cc1OC	VCAM1 pot 42.7 | VCAM1 pot confirm inactive
CCOC(=O)C1CCCN(c2ncnc3c2cnn3-c2ccc(Cl)cc2)C1 (configuration not stated)	VCAM1 pot 40 | VCAM1 pot confirm inactive
Cc1cccc(NS(=O)(=O)c2ccc(C)c(C(=O)OCC(=O)Nc3cc(C)on3)c2)c1	none
O=C(Nc1ccc(Cl)cn1)C1CCCN1S(=O)(=O)c1cccc2ccccc12 (configuration not stated)	VCAM1 pot 31 | VCAM1 pot confirm inactive
Cc1ccc(-c2csc3n[nH]c(=S)n23)cc1	none
COC(=O)COc1ccc(S(=O)(=O)Nc2ccc(NC(C)=O)cc2)cc1C	none
Cn1cnnc1SCCNS(=O)(=O)c1ccccc1	none

Bioassay records: PubChem BioAssay, Columbia University Molecular Screening Center
